High-throughput results from PubChem.
697 NFkB inh: inhibitors of the PMA/ionomycin-induced NF-kB reporter in 697 B cells; 697 B-cell NF-kB luciferase reporter, 16 h; inhibition, % at 4 µM; 330,000 tested, 0.33% active; in the data active means inhibition above about 35%
GalR3 antagonist: antagonists of human GalR3. HEK293 GalR3-CNG cAMP membrane potential fluorescence; galR3 body fused to GalR1 C-terminus. O60755. inhibition, % at 3 µM. 360,000 tested, 0.44% active. AID 651719;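 active means inhibition above the screen-wide average plus 3 SD, cut at about 13% in these data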;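 further: forskolin and galanin both at EC90 stimulate the cells; cAMP rise reported by CNG channel membrane potential dye signal; 0% = forskolin plus galanin with DMSO and 100% = forskolin alone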
Target sequence (O60755 1-299 limits assumed): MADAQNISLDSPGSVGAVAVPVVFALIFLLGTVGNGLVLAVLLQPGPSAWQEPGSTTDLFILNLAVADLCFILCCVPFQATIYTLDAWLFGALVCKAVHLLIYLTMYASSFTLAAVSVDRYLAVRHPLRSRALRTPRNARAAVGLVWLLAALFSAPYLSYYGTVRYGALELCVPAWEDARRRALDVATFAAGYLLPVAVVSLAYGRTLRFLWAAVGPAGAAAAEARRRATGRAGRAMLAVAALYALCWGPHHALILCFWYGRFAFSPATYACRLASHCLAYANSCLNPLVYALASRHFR
Gli-Sufu block: blocks Gli-Sufu signaling in a luciferase reporter; AID 588413; inhibition, % at 5 µM; 340,000 tested, 0.74% active; Sufu-KO-LIGHT fibroblasts, Gli luciferase reporter luminescence;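 active means inhibition above about 55%, limit read from the data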;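 further: 0% = DMSO-treated cells and 100% = wells with medium but no cells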
Jurkat NFkB inh: inhibitors of the PMA/ionomycin-induced NF-kB reporter in Jurkat cells; PMA/ionomycin-induced NF-kB luciferase reporter, luminescence; inhibition, % at 4 µM; 330,000 tested, 0.53% active; in the data active means inhibition above about 50%
COUP-TFII inh: inhibitors of human COUP-TFII (NR2F2) | inhibition, % at 8.6 µM | P24468 | HEK293T NGFI-A luciferase reporter, luminescence | 370,000 tested, 0.7% active;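 active means inhibition above a per-plate cutoff, mean inhibition of test wells between control levels plus 3 SD, cut at about 38% in these data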;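 further: cells cotransfected with COUP-TFII expression vector driving the NGFI-A reporter; 0% = median of COUP-TF2 test wells and 100% = reporter-only cells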
Target sequence (P24468 whole entry, looked up): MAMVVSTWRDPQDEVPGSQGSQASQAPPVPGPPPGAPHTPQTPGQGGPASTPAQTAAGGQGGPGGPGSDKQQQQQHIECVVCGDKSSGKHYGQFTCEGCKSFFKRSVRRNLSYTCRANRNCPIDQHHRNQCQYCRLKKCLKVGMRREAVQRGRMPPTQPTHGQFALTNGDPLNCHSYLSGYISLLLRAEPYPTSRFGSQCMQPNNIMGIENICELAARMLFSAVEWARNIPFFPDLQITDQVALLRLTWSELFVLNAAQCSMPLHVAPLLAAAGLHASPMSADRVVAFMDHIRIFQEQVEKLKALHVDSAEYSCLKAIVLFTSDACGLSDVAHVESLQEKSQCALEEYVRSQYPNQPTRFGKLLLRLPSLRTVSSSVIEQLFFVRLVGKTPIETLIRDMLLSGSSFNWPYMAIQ
Jurkat NFkB conf: lowers PMA/ionomycin-induced NF-kB signal in Jurkat cells; shares compounds with Jurkat NFkB inh; Jurkat NF-kB luciferase, 16 h; inhibition, % at 4 µM; 2,700 tested, 27% active; AID 435020;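 active means inhibition reaching about 45% at 4 µM in either replicate, limit read from the data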;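 further: plate controls were PMA/ionomycin stimulated DMSO wells for no effect and unstimulated DMSO wells for full effect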
697 NFkB conf: lowers PMA/ionomycin-induced NF-kB signal in 697 B cells | 2,000 tested, 35% active | inhibition, % at 4 µM | shares compounds with 697 NFkB inh | 697 B-cell NF-kB luciferase, 16 h; in the data active means inhibition mostly above about 28%, no sharp cut-off; inactive means mostly below about 22%
GalR3 conf: GalR3 (human) antagonism, confirmation; shares compounds with GalR3 antagonist; HEK293 GalR3 CNG cAMP biosensor, membrane potential fluorescence; galR3 fused to GalR1 carboxy tail; challenged with forskolin and galanin at EC90; inhibition, % at 3 µM; 1,600 tested, 59% active;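 active means inhibition above the primary screen's cutoff, the mean inhibition of all screened compounds plus 3 SD, cut at about 13% in these data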;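 further: 0% = forskolin plus galanin and 100% = forskolin alone with DMSO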
CNG parental: acts as nonspecific agonist in parental HEK-CNG cells; shares compounds with GalR3 antagonist; HEK293-CNG parental cells, cAMP membrane potential fluorescence; normalised: DMSO wells 0%, forskolin wells 100%; activation, % at 3 µM; 1,600 tested, 10% active; AID 652268; in the data active means activation above about 1.3%
VP16 Luc counter: counter-screen for COUP-TFII antagonists: inhibitors of VP16. shares compounds with COUP-TFII inh. 2,500 tested, 25% active. AID 687007. inhibition, % at 8.5 µM. HEK293 Gal4-VP16 luciferase reporter, luminescence; in the data active means inhibition above about 13%
NR2F2 inh conf: confirmation of human COUP-TFII (NR2F2) inhibitors; shares compounds with COUP-TFII inh; HEK293 NGFI-A luciferase reporter, luminescence; inhibition, % at 8.5 µM; 2,500 tested, 45% active; AID 687008;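 active means mean inhibition over three repeats above a set limit taken from the earlier primary screen, cut at about 38% in these data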;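 further: 100% = cells given the luciferase reporter alone without the COUP-TF2 vector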
* = called active by the depositor; i = inactive; . = no result given. This is a sample that favours compounds with a hit; in the whole collection about 2% have one here.

SMILES	697 NFkB inh	GalR3 antagonist	Gli-Sufu block	Jurkat NFkB inh	COUP-TFII inh	697 NFkB conf	others
O=C(Nc1ccc(N2CCCCC2)cc1)c1ccc(F)cc1F	-202	-3	-80	-175	-78	.	Jurkat NFkB conf=-69
COCCn1c(C)cc(C2=NNC(=NC3CC3)SC2)c1C	68*	-6	91*	75*	94*	65*	Jurkat NFkB conf=94*;VP16 Luc counter=89*;NR2F2 inh conf=109*
O=C(NCCOc1ccccc1)c1ccccc1Cl	-156	-7	-90	-130	-32	.
Cc1cc2sc3ccc(C#CC4(O)CCCCC4)cc3c(=O)c2cc1C	88*	-3	.	83*	89*	75*	Jurkat NFkB conf=97*;VP16 Luc counter=89*;NR2F2 inh conf=109*
CCOc1ccc(S(=O)(=O)N(C)c2ccc(OCC(=O)NCc3cccnc3)cc2)cc1	-7	-2	-13	-1	-1	.
CC[n+]1c(/C=C/c2c[nH]c3ccccc23)ccc2cc(C)ccc21	-59	-10	90*	93*	38*	.	Jurkat NFkB conf=30;VP16 Luc counter=4;NR2F2 inh conf=52*
C=C1C(=O)O[C@@H]2C[C@@H](C)[C@@H]3C=CC(=O)[C@@]3(C)[C@@H](OC(C)=O)[C@H]12	100*	-4	96*	96*	86*	100*	Jurkat NFkB conf=98*;VP16 Luc counter=94*;NR2F2 inh conf=105*
O=C(CCN1C(=O)NC2(CCCC2)C1=O)Nc1ccc(-c2nc3ccccc3s2)cc1	-264	-7	-74	-181	-21	-332	Jurkat NFkB conf=-80
COc1ccc(S[C@]2(C(=O)N3CCOCC3)CC(=O)N(C(=O)Nc3ccc(C)c(Cl)c3)[C@@H]2c2ccc(OC)cc2)cc1	.	.	.	.	13	.
O=C(Cn1ccccc1=S)c1ccc(Cl)c(Cl)c1	14	-1	-6	-11	-3	.
COc1ccc(-c2nnc(SCC(=O)Nc3ccc(S(=O)(=O)Nc4nccs4)cc3)n2-c2ccc(OC)cc2)cc1	.	.	.	.	-8	.
Cc1ccc(Cn2cc(COC(=O)N3CCOCC3)nn2)cc1	.	.	.	.	-1	.
COC(=O)C1CN(CCO)CCS(=O)(=O)N1Cc1cn(Cc2ccc(C)cc2)nn1 (stereo not given)	.	.	.	.	-18	.
CC(C)CCn1cnc2c(sc3nc4c(cc32)CSC(C)(C)C4)c1=O	-359	-3	-15	-208	55*	-286	Jurkat NFkB conf=-65;VP16 Luc counter=-57;NR2F2 inh conf=24
O=C(Sc1cccc2cccnc12)c1ccccc1Br	-97	-10	.	101*	30	.	Jurkat NFkB conf=69*
O=C(Sc1cccc2cccnc12)c1ccc(F)cc1	-151	-4	.	101*	43*	.	Jurkat NFkB conf=60*;VP16 Luc counter=47*;NR2F2 inh conf=44*
Cc1cc(C(=O)Nc2sc(C)c(-c3ccc(F)cc3)c2C(N)=O)no1	-294	-5	-73	-192	-30	-204	Jurkat NFkB conf=-96
O=C1N/C(=C\c2nc3ccccc3s2)c2ccccc21	-322	.	.	-107	.	-453
COc1ccc(N/C(N)=N/c2nc(CSc3nnc(C)s3)cc(=O)[nH]2)cc1	-27	-2	-4	32	23	.
CCOC(=O)N1CCC(NC(=O)c2ccc3c(c2)N(C)C(=O)/C(=C/c2cccc(OC)c2)S3)CC1	-11	1	27	53*	40*	.	Jurkat NFkB conf=7;VP16 Luc counter=12;NR2F2 inh conf=53*
CCOC(=O)CC[C@@H]1CC[C@]2(CCCN(Cc3nccn3C)C2)O1	.	.	.	.	4	.
O=C(CN1C(=O)c2ccccc2S1(=O)=O)c1ccc2c(c1)OCCCO2	94*	-1	96*	96*	100*	89*	Jurkat NFkB conf=94*;VP16 Luc counter=93*;NR2F2 inh conf=109*
COC(=O)c1[nH]c2ccc(C)cc2c1NC(=O)CCN1CCN(C2CCCCC2)CC1	-35	.	.	-5	.	.
COc1ccc2oc(=O)c(C(=O)Nc3ccccc3O)cc2c1	-279	0	-5	-201	-40	-296	Jurkat NFkB conf=-108
CCCCCc1ccc(OCCC[n+]2ccccc2)c(CCCCC)c1	60*	31*	83*	63*	57*	57*	Jurkat NFkB conf=55*;GalR3 conf=36*;CNG parental=1.8*;VP16 Luc counter=14*;NR2F2 inh conf=34
SMILES	697 NFkB inh	GalR3 antagonist	Gli-Sufu block	Jurkat NFkB inh	COUP-TFII inh	697 NFkB conf	others
Cn1nccc1C(=O)NC1CCCc2c1cnn2-c1ccc(C(C)(C)C)cc1 (stereo not given)	44*	109*	76*	66*	69*	103*	Jurkat NFkB conf=71*;GalR3 conf=122*;CNG parental=0;VP16 Luc counter=-4;NR2F2 inh conf=69*
Cc1ccc(C2CCC3(CCC(=O)N3CCOC(=O)Nc3ccc(Br)cc3)CC2)cc1 (stereo not given)	.	.	.	.	3	.
O=C(NC(=S)Nc1ccccn1)c1ccc([N+](=O)[O-])cc1	-94	5	-58	-42	-45	.
O=C(Nc1nc2cc3c(cc2s1)OCCO3)c1cccs1	-474	1	-101	-183	42*	-428	Jurkat NFkB conf=-80;VP16 Luc counter=-120;NR2F2 inh conf=-107
CC(=O)Oc1ccc(N(C(C)=O)S(=O)(=O)c2ccccc2)c2ccccc12	.	-5	.	.	-8	.
COc1ccccc1-c1nc(-c2cccc(C)c2)no1	-284	1	-97	-212	-62	-258	Jurkat NFkB conf=-178
Cc1ccc(-c2cc3nc(C)cc(NCc4ccco4)n3n2)cc1	-256	-3	-48	-130	-84	-238
Cc1ccc(NC(=O)c2cc(=O)[nH]c3ccccc23)cc1	2	-9	5	-28	2	.
Cc1ccc2nc(SCC(=O)NCc3ccccc3Cl)nc(=O)n2c1	15	0	-5	9	9	.
CCOC(=O)c1ccc(-c2c(-c3cc(OC)c(OC)c(OC)c3)noc2C)cc1F	-38	.	14	57*	-24	.	Jurkat NFkB conf=36;GalR3 conf=5;CNG parental=3.8*
